According to PubChem BioAssay (NCATS):
Results filed as inconclusive are left out. Calls of active or inactive are those of the source. Calls follow the shape of the dose curve; as a rule, active = well fitted cell-killing curve with a large enough effect; inconclusive = small, poorly fitted or top-dose-only effect; inactive = flat fitted curve, though single readings scatter.

Experiment: Identifying Small Molecule Inhibitors of Pancreatic Cancer Stem Cells (A278, Adherent) (AID 1259361);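 also: viability read after 48 h compound exposure; nearly all actives have a fitted effect of over 35% in size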;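 as to viability (% of control): 100% = DMSO-treated cells and 0% = cell-free media-only wells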
Conditions: series mostly up to 46.1 µM; viability (% of control): at the top concentration
Text: Progenitor-like cancer cells, often referred to as cancer stem cells (CSC), are believed to be the drivers of therapeutic resistance and rapid recurrence. CSCs are postulated to reside in specific niches characterized by low oxygen tension, limited nutrient supply, and high redox load. Selectively targeting CSC, alone or in combination with cytotoxic agents, as a means to produce durable remissions is an appealing concept. Modeling these cells in in vitro setting is an important step in finding new therapies and/or targets. Multiple reports highlight that forcing cells in culture into 3-dimensionaly architectures (spheroids) re-establishes key progenitor-like transcriptional signatures. Pancreatic cancer is among the diseases with the most dismal outlook which is driven, largely, by recurance following front-line therapies. […] In hopes of deriving new insight into the targeting of these pancreatic CSCs we examined three established pancreatic cancer cell lines in cytotoxicity assays versus a collection of approved and investigational drugs. Importantly, we screened these lines as traditional monolayer (2D) and spheroid (3D) formats to gain an appreciation of agents with differential activity.
Multicellular tumor spheroids from Panc1, MiaPaCa-2, and the primary low-passage tissue culture line SB.06 were seeded in stem cell media (SCM) in nonadherent 6-well plates coated with hydrogel (Corning Life Sciences, Chelmsford, Mass) and pancreatic spheres generated for 14 days before screening. Cells were seeded into 1536-well solid-bottom white tissue culture treated Greiner Bio One Plates (789173-F) using a MultiDrop Combi (Thermofisher Scientific) dispenser and a small sterile cassette. One column was media alone to be used as a :"no cells" control. The plates were then covered with sterilized stainless steel gasketed lids from Kalypsys. After allowing cells to attach for 4 hours, 23 nL of test compound or control (negative control DMSO and positive control 9.2 uM Bortezomib-final) were added from a 1536-well polypropylene compound source plate to each well using a 1536 head pin tool from Kalypsys. Cells were then incubated for 48 hours at 37C, 95% relative humidity and 5% CO2. After 48 hours, plates were removed from the incubator and 3 uL of CellTiter-Glo (Promega) was added using an Aurora Flying Reagent Dispenser Bioraptor. Plates were incubated at room temperature for 10 minutes prior to reading the luminescence on the Viewlux (PerkinElmer). The relative luciferase units are used to calculate the percent activity using the activity of DMSO in the cells and no cells columns for normalization of no inhibition and full inhibition respectively.

Row | Structure (SMILES) | IC50 (viability decrease) | viability (% of control)
1 | CC1=C(/C=C/C(C)=C/C=C/C(C)=C/C(=O)Nc2ccc(O)cc2)C(C)(C)CCC1 | 3.32 µM (active) | –
2 | CO[C@@H](C(=O)N1Cc2[nH]nc(NC(=O)c3ccc(N4CCN(C)CC4)cc3)c2C1)c1ccccc1 | 0.0935 µM (active) | –
3 | CS(=O)c1ccc(-c2nc(-c3ccc(F)cc3)c(-c3ccncc3)[nH]2)cc1 (centres undefined) | – | 87.1 (inactive)
4 | O=C(CCCCCCC(=O)Nc1ccccc1)NO | 3.4 µM (active) | –
5 | CO[C@H]1C=CC=C(C)C(=O)NC2=CC(=O)C(NCCN(C)C)=C(C[C@@H](C)C[C@H](OC)[C@@H](O)[C@@H](C)C=C(C)[C@@H]1OC(N)=O)C2=O | 0.0059 µM (active) | –
6 | CN(C)Cc1ccc(-c2nc3cccc4c3n2CCNC4=O)cc1 | 23.5 µM (active) | –
7 | COc1cccc2c1CCCC2CCCN1CCN(C2CCCCC2)CC1 (centres undefined) | 16.6 µM (active) | –
8 | OC[C@H]1O[C@@H](n2cnc3c2NC=NC[C@@H]3O)C[C@H]1O | 20.9 µM (active) | –
9 | O=c1cc(N2CCOCC2)oc2c(-c3cccc4c3sc3ccccc34)cccc12 | 18.7 µM (active) | –
10 | CC(C)(C)c1cc(C(=O)O)c(NC(=O)Nc2ccc3[nH]ncc3c2)s1 | – | 100 (inactive)
11 | Cc1nc(N)sc1-c1ccnc(Nc2ccc(N3CCOCC3)cc2)n1 | 5.9 µM (active) | –
12 | Cc1ccc(F)c(NC(=O)Nc2ccc(-c3cccc4[nH]nc(N)c34)cc2)c1 | 26.4 µM (active) | –
13 | CN1CCN(CCOc2cc(OC3CCOCC3)c3c(Nc4c(Cl)ccc5c4OCO5)ncnc3c2)CC1 | 20.9 µM (active) | –
14 | CC(C)(C)C(=O)Oc1ccc2c(c1)nc(NC(=O)c1cccc([N+](=O)[O-])c1)n2CCCO | 18.7 µM (active) | –
15 | O=C(O)CCC1CCC(c2cc(F)ccc2F)(S(=O)(=O)c2ccc(Cl)cc2)CC1 (centres undefined) | – | 91.7 (inactive)
16 | COc1ncc(-c2ccc3nccc(-c4ccnnc4)c3c2)cc1NS(=O)(=O)c1ccc(F)cc1F | 0.118 µM (active) | –
17 | CC(C)[C@H](CO)Nc1nc(Nc2ccc(C(=O)O)c(Cl)c2)c2ncn(C(C)C)c2n1 | – | 114 (inactive)
18 | CCOc1ccc(Nc2nc(-c3c(C)nc4ccccn34)cs2)cc1 | 0.0264 µM (active) | –
19 | CC(C)(C)COc1ccc(-n2cc(C(=O)O)cn2)cc1C#N | – | 107 (inactive)
20 | CC(=O)N(C)C1(c2ccccc2)CCN(CCC[C@]2(c3ccc(Cl)c(Cl)c3)CCCN(C(=O)c3ccccc3)C2)CC1 | 9.35 µM (active) | –
21 | O=C1C(Cl)=C(NCCN2CCOCC2)C(=O)c2ncccc21 | 3.32 µM (active) | –
22 | O=C(O)c1ccc(-c2cc3cccnc3c(-c3ccc4nonc4c3)n2)cc1 | – | 95.5 (inactive)
23 | NC(CO)(CO)CCc1ccc(Sc2cccc(OCc3ccccc3)c2)cc1Cl | 26.4 µM (active) | –
24 | CC(C)(C(=O)NCC(F)(F)C(F)(F)F)C(=O)N[C@@H]1C(=O)Nc2ccccc2-c2ccccc21 | – | 95.5 (inactive)
25 | COc1cc2ncnc(-n3nc(-c4ccccn4)nc3N)c2cc1OC | 3.32 µM (active) | –
26 | Clc1ccc(-c2nc3sccn3c2C=NOCc2ccc(Cl)c(Cl)c2)cc1 | – | 111 (inactive)
27 | COc1cc(N2CCC(N3CCN(C)CC3)CC2)ccc1Nc1ncc(Cl)c(Nc2ccccc2S(=O)(=O)C(C)C)n1 | 6.62 µM (active) | –
28 | c1ccc2c(-c3cnn4cc(-c5ccc(N6CCNCC6)cc5)cnc34)ccnc2c1 | 23.5 µM (active) | –
29 | CN(C)C1CCN(C(=O)c2ccc(NC(=O)Nc3nc(N4CCOCC4)nc(N4CCOCC4)n3)cc2)CC1 | 0.0148 µM (active) | –
